Experimental data taken from PubChem BioAssay (Tox21).
Results filed as inconclusive are left out. Activity calls are given as the source filed them. Calls come from the whole dose curve; as a rule, active = well fitted cell-killing curve with a large enough effect in the repeat runs; inconclusive = weak or mixed curves, or effect the other way; inactive = flat fitted curve, though single readings scatter.

Experiment: qHTS assay to identify small molecule antagonists of the estrogen receptor alpha (ER-alpha) signaling pathway using the BG1 cell line in the presence of 0.1 nM 17-beta-estradiol - cell viability counter screen (AID 1259241); note: nearly all actives have a fitted effect of over 40% in size
Details: VM7Luc4E2 (BG1) viability, CellTiter-Fluor protease, 22 h, 0.1 nM estradiol agonist added; series mostly up to 92.4 µM
Source text: National Center for Advancing Translational Sciences [NCATS]
NIH Chemical Genomics Center [NCGC]
U.S. Environmental Protection Agency [EPA]
National Institutes of Environmental Health Sciences [NIEHS]
National Toxicology Program [NTP]
U.S. Food and Drug Administration [FDA]
Estrogen receptor (ER), a member of the nuclear hormone receptor plays an important role in development, metabolic homeostasis and reproduction. Two subtypes of ER, ER-alpha and ER-beta, have similar expression patterns with some uniqueness in both types. Endocrine disrupting chemicals (EDCs) and their interactions with steroid hormone receptors like ER causes disruption of normal endocrine function. Therefore, it is important to understand the effect of environmental chemicals in ER signaling pathway. For identifying ER antagonists, VM7Luc4E2 cell line was used to screen against Tox21 compound libraries.
VM7Luc4E2 cell line (provided by Denison MS, University of California) endogenously express full-length ER-alpha and is stably transfected with a plasmid containing four estrogen responsive elements (ERE) upstream of a luciferase reporter gene. The current screening for identification of ER-alpha inhibitors against Tox21 compound libraries used lower concentration (0.1 nM) of 17beta-Estradiol as a stimulator. The cytotoxicity of the Tox21 compound libraries against VM7Luc4E2 cell line was tested by measuring live-cell protease activity using CellTiter-Fluor assay in the same wells.
Tox21 Assay Protocol Summary:
VM7Luc4E2 cells were cultured in phenol red free assay medium containing 10% charcoal stripped FBS for 5 days prior to the assay. The cells were dispensed at 4,000 cells/well in 4 uL of assay medium into white wall/solid-bottom 1536-well plates (Corning Life Sciences, Corning, NY) using a Multidrop Combi (ThermoFisher Scientific, Waltham, MA) dispenser. After the assay plates were incubated at 37C and 5% CO2 for 24 hr, 23 nL of compounds dissolved in DMSO, positive controls or DMSO only was transferred to the assay plates by a Pintool station (Kalypsys, San Diego, CA). The transfer of compounds was followed by the addition of 1 uL of 0.1 nM (final concentration) agonist (17beta-Estradiol)/assay medium using a Flying Reagent Dispenser (FRD, Aurora Discovery, San Diego, CA). The plates were incubated at 37C and 5% CO2 for 22 hr. For cytotoxicity assay, 1 uL of CellTiter-Fluor reagent (Promega Corporation, Madison, WI) was added to each well using the FRD and after 30 min incubation at 37C and 5% CO2, The fluorescence intensity was measured using ViewLux plate reader (PerkinElmer, Shelton, CT).

| Compound | outcome |
| --- | --- |
| COc1cccc(C(=O)NN(C(=O)c2cc(C)cc(C)c2)C(C)(C)C)c1C | inactive |
| CCOP(=S)(OCC)Oc1cc(-c2ccccc2)on1 | inactive |
| CC(C)CC(N(C)C)C1(c2ccc(Cl)cc2)CCC1 (stereo not given) | inactive |
| COc1cc(OC)nc(NC(=O)NS(=O)(=O)c2ncccc2OCC(F)(F)F)n1 | inactive |
| CNC(=O)Oc1cccc(C(C)C)c1 | inactive |
| CC(C)[N+](=O)[O-] | inactive |
| CC(CC(C#N)(c1ccccc1)c1ccccc1)N(C)C (stereo not given) | inactive |
| CC(C)CP(=S)(S)CC(C)C | inactive |
| CC(C)COP(=O)(OCC(C)C)OCC(C)C | inactive |
| CC1CCCCC1NC(=O)Nc1ccccc1 (stereo not given) | inactive |
| CC(N)=S | inactive |
| CN1C[C@@H](NS(=O)(=O)N(C)C)C[C@@H]2c3cccc4c3c(cn4C)C[C@H]21 | inactive |
| COP(N)(=S)Oc1ccccc1C(=O)OC(C)C (stereo not given) | inactive |
| O=C1CN=C(c2ccccc2)c2cc([N+](=O)[O-])ccc2N1 | inactive |
| CCC/C(=N\OCC)C1=C(O)CC(CC(C)SCC)CC1=O (stereo not given) | inactive |
| CN1CCN(C(=O)O[C@H]2c3nccnc3C(=O)N2c2ccc(Cl)cn2)CC1 | inactive |
| O=C1CN2CCOC2(c2ccccc2Cl)c2cc(Cl)ccc2N1 (stereo not given) | inactive |
| COc1cc2c(cc1OC)[C@@]13CCN4CC5=CCO[C@H]6CC(=O)N2[C@H]1[C@H]6[C@H]5C[C@H]43 | inactive |
| CCCCc1c(C)nc(NCC)[nH]c1=O | inactive |
| CCCSC(=O)Cl | inactive |

| Compound | outcome |
| --- | --- |
| CCCCOC(=O)c1ccccc1C(=O)O | inactive |
| CNCC(=O)c1ccc(O)c(O)c1 | inactive |
| CC(=O)CC(c1ccc(Cl)cc1)c1c(O)c2ccccc2oc1=O (stereo not given) | inactive |
| CCOP(=S)(OCC)SCSP(=S)(OCC)OCC | inactive |
| CCS(=O)(=O)CCSP(=O)(OC)OC | inactive |
| CNC(=O)Oc1ccccc1C1OCCO1 | inactive |
| CC(Oc1ccc(Oc2ncc(C(F)(F)F)cc2Cl)cc1)C(=O)O (stereo not given) | inactive |
| O=C(CCN1CC1)OCC(CO)(COC(=O)CCN1CC1)COC(=O)CCN1CC1 | inactive |
| O=C(N[C@H]1CN2CCC1CC2)c1cc2ccoc2cn1 | inactive |
| CCC1(c2ccccc2)C(=O)NC(=O)NC1=O | inactive |
| CCC(=O)C(CCN(C)C)(c1ccccc1)c1ccccc1 | inactive |
| CCOP(=S)(OCC)Oc1nc(Cl)n(C(C)C)n1 | inactive |
| CCCCCCI | inactive |
| O=[N+]([O-])c1cccc2cccnc12 | inactive |
| CC(C)(C)OC(=O)c1ncn2c1[C@@H]1CCCN1C(=O)c1c(Br)cccc1-2 | inactive |
| Cc1cccc(C#N)c1 | inactive |
| CCNc1nc(NC(C)C)nc(OC)n1 | inactive |
| CN1CCC(N(Cc2ccccc2)c2ccccc2)CC1 | inactive |
| O=C(Oc1ccc(Br)cc1)N1CCN2CCC1CC2 | inactive |
| O=C(Cc1ccccc1)OCc1ccccc1 | inactive |
